LmPK inhibitor: qHTS Assay for Inhibitors of Leishmania Mexicana Pyruvate Kinase (LmPK); AID 1721, 2009; Q27686; 290,000 compounds, 0.37% hits; purified LmPK, Kinase-Glo ATP luminescence, 1 h; Potency, µM (highest dose often 57.5 µM), without a hit: at the top dose activity change, negative = inhibition, usual class: inhibitors; further: potency means the concentration at half of the fitted maximal effect; on the % scale 0 is the no-effect control and ±100 the full control effect
Target sequence (Q27686 whole entry, looked up): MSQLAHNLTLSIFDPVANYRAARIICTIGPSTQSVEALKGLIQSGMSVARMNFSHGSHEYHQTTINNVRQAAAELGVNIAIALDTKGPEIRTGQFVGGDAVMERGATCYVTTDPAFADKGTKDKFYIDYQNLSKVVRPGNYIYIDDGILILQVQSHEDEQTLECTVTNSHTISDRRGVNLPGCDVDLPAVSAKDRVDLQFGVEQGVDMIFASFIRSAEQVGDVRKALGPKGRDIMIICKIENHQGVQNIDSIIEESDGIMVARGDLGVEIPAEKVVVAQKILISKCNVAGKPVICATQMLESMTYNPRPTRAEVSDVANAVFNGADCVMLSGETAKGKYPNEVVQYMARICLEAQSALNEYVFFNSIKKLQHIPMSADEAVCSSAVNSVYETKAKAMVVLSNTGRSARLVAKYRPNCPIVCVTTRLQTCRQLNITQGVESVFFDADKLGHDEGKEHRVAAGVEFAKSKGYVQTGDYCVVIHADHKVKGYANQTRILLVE
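ATP generated from ADP (0.1 mM) and PEP (0.5 mM) by 0.1 nM LmPK over 1 h at room temperature (pH 7.2 imidazole buffer) was detected by coupled luciferase luminescence. Values were normalized to uninhibited and no-enzyme wells.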
Giardia FBPA inh-1: qHTS Assay for Inhibitors of Fructose-1,6-bisphosphate Aldolase from Giardia Lamblia; 290,000 compounds, 0.71% hits; Potency, µM (titrated, usually from 59.6 µM), for the others: top-dose activity, negative = inhibition, actives largely listed as inhibitors; A8B2U2; purified Giardia FBPA; further: potency means the concentration at half of the fitted maximal effect; on the % scale 0 is the no-effect control and ±100 the full control effect; nearly all actives have a fitted effect of over 55% in size
Target sequence (A8B2U2 whole entry, looked up): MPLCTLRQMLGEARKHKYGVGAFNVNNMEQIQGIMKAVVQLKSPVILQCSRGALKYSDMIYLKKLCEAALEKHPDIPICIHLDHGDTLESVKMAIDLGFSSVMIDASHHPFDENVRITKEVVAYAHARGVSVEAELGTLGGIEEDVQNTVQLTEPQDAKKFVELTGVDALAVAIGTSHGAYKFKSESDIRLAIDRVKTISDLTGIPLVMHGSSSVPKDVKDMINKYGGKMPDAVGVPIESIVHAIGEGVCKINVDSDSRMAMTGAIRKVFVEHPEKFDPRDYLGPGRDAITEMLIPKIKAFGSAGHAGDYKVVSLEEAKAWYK
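40 nM FBPA preincubated 10 min at RT with compound (up to 57.5 uM final), then substrate plus GAPDH/TPI/NAD/arsenate coupling and diaphorase/resazurin added. Fluorescence read after 20 min at RT, 525/598 nm.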
Tb PYK inh: qHTS of Trypanosoma Brucei Inhibitors; pyruvate kinase (Trypanosoma brucei), Q57TT1; TbPYK enzyme, Kinase-Glo Plus ATP luminescence, 45 min; Potency, µM (titrated, usually from 76.8 µM), for the others: at the top dose activity, negative = inhibition, actives largely listed as inhibitors; 410,000 compounds, 0.12% hits; AID 624173, 2012; further: potency means the concentration at half of the fitted maximal effect; on the % scale 0 is the no-effect control and ±100 the full control effect; nearly all actives have a fitted effect of over 50% in size
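ADP (130 uM final) triggers the TbPYK reaction after compound addition; incubation is 45 min at room temperature. Kinase-Glo Plus is then added and luminescence imaged. Normalized data are fitted to concentration-effect curves.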
RE007 growth inh: qHTS Assay for Inhibitors of the HIV-1 protein Vpr | S. pombe RE007 Vpr strain, BacTiter-Glo ATP luminescence, 24 h | 360,000 compounds, 0.21% hits | Potency, µM (series often up to 92.2 µM), for the others: top-dose activity change, negative = less growth, usual class: inhibitors; active means well fitted falling curve with a large enough effect; inconclusive means small, poorly fitted or top-dose-only effect; inactive means no such curve, though single readings can be large or run the other way; further: potency means the concentration at half of the fitted maximal effect; on the % scale 0 is the no-effect control and ±100 the full control effect; nearly all actives have a fitted effect of over 50% in size
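Fission yeast strain RE007, carrying one chromosomally integrated HIV-1 vpr copy, was seeded at OD 0.01 in PMG+AL medium with 23 nL pinned compound. After 24 h at 30 °C and 99% humidity, viability was read by BacTiter-Glo luminescence.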
SARS PLpro yeast-1: qHTS of Yeast-based Assay for SARS-CoV PLP. 330,000 compounds, 0.19% hits. S. cerevisiae expressing SARS-CoV PLpro, growth rescue. AID 485353, 2010. Potency, µM (titrated, usually from 32.9 µM), for inactives: at the highest dose activity, positive = growth rescue, usual class: activators; calls by dose curve; further: potency means the concentration at half of the fitted maximal effect; 0% is about no effect; nearly all actives have a fitted effect of over 55% in size
Giardia growth: qHTS Assay for Inhibitors of Fructose-1,6-bisphosphate Aldolase from Giardia Lamblia: Giardia lamblia growth inhibition. shares compounds with Giardia FBPA inh-1. Giardia lamblia trophozoite growth inhibition. Potency, µM (highest dose often 57.5 µM), without a hit: top-dose activity change, negative = inhibition, hits mostly inhibitors. 1,500 compounds, 5% hits;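 further: potency means the concentration at half of the fitted maximal effect; trophozoites exposed to compound for 48 h at 37 °C; on the % scale 0 is the no-effect control and ±100 the full control effect; nearly all actives have a fitted effect of over 70% in size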
Mammal cell tox: qHTS Assay for Inhibitors of Fructose-1,6-bisphosphate Aldolase from Giardia Lamblia: Mammalian cellular toxicity. shares compounds with Giardia FBPA inh-1. mammalian cell viability counter-screen, qHTS. Potency, µM (titrated, usually from 57.5 µM), inactives show top-dose viability change, negative = toxicity, usual class: inhibitors. 1,500 compounds, 4% hits;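 further: Chinese hamster ovary cells used as mammalian cytotoxicity surrogate; viability measured as cellular ATP by luminescence; potency means the concentration at half of the fitted maximal effect; compound exposure lasted 48 h before reading; on the % scale 0 is the no-effect control and ±100 the full control effect; nearly all actives have a fitted effect of over 60% in size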
Giardia FBPA inh-2: qHTS Assay for Inhibitors of Fructose-1,6-bisphosphate Aldolase from Giardia Lamblia: Primary screen confirmation. shares compounds with Giardia FBPA inh-1. purified Giardia aldolase enzyme activity, qHTS. Potency, µM (highest dose often 57.5 µM), for inactives: at the highest dose activity change, negative = inhibition, usual class: inhibitors. 1,500 compounds, 5% hits. AID 2787, 2010; further: potency means the concentration at half of the fitted maximal effect; on the % scale 0 is the no-effect control and ±100 the full control effect; nearly all actives have a fitted effect of over 45% in size
Rabbit aldolase: qHTS Assay for Inhibitors of Fructose-1,6-bisphosphate Aldolase from Giardia Lamblia: Rabbit FBPA Selectivity; Potency, µM (doses to about 57.5 µM), inactives show at the top dose activity, negative = inhibition, actives largely listed as inhibitors; 1,500 compounds, 4% hits; shares compounds with Giardia FBPA inh-1; Rabbit muscle FBPA enzyme inhibition, selectivity counter-screen; further: potency means the concentration at half of the fitted maximal effect; on the % scale 0 is the no-effect control and ±100 the full control effect; nearly all actives have a fitted effect of over 60% in size
GAPDH coupling: qHTS Assay for Inhibitors of Fructose-1,6-bisphosphate Aldolase from Giardia Lamblia: Coupling assay counterscreen confirmation; Potency, µM (titrated, usually from 57.5 µM), without a hit: top-dose activity change, negative = inhibition, actives largely listed as inhibitors; GAPDH coupling enzyme counterscreen, biochemical, qHTS; 1,500 compounds, 6% hits; shares compounds with Giardia FBPA inh-1; further: potency means the concentration at half of the fitted maximal effect; on the % scale 0 is the no-effect control and ±100 the full control effect; nearly all actives have a fitted effect of over 55% in size
SARS PLpro yeast-2: qHTS of Yeast-based Assay for SARS-CoV PLP: Hit Validation. 1,000 compounds, 19% hits. calls only. yeast expressing SARS-CoV PLpro, growth phenotype rescue. shares compounds with SARS PLpro yeast-1; call rule not given here
Numbers without * were called inactive; i = inactive; ? = inconclusive; / = no result given; + = active, no number; [ ] = remark or other dose. A selection: hits, their analogues and other compounds. The true share with any hit is near 1.1%. Unless noted, the call rests on the fitted dose curve; in most records, active means well fitted curve in the direction sought with a large enough effect; inconclusive means small, poorly fitted or top-dose-only effect, or another doubt; inactive means no such curve, though single readings can be large; an effect the other way counts as inactive or inconclusive.

SMILES	LmPK inhibitor	Giardia FBPA inh-1	Tb PYK inh	RE007 growth inh	SARS PLpro yeast-1	Giardia growth	Mammal cell tox	Giardia FBPA inh-2	Rabbit aldolase	GAPDH coupling	others
Cc1cccc(C)c1NC(=O)CN(C)C(=O)c1ccccc1SCC(=O)N1CCCC1	/	/	-8%	-13%	14µM*	/	/	/	/	/	SARS PLpro yeast-2=i
O=S(=O)(c1ccc2ccccc2c1)N(CC(O)CN1CCOCC1)c1ccccc1 (stereo unspecified)	3%	9%	-11%	-18%	?	/	/	/	/	/	SARS PLpro yeast-2=i
CC(=O)NC1=C(NC2CCS(=O)(=O)C2)C(=O)c2ccccc2C1=O (stereo unspecified)	-8%	?	?	-23%	-60%	/	/	/	/	/
COc1ccccc1CCNC(=O)Cn1ccc2cc(S(=O)(=O)N3CCCCC3)ccc21	/	/	-3%	/	/	/	/	/	/	/
Cc1ccc(Nc2nc(NCCCN3CCOCC3)nc(N)c2[N+](=O)[O-])cc1	0%	8%	-1%	16%	?	/	/	/	/	/	SARS PLpro yeast-2=i
COc1ccc2c3n([n+]([O-])c2c1)CCN=C3c1ccc(Cl)cc1	/	/	-3%	-13%	?	/	/	/	/	/	SARS PLpro yeast-2=i
O=C(CSc1nc2ncccc2[nH]1)Nc1c(F)cc(F)cc1Br	8%	25µM*	-2%	11%	-4%	-18%	7%	4%	5%	22%
COc1ccc(CN(C)S(=O)(=O)c2nnc(NC(=O)C(C)C)s2)cc1OC	/	/	0%[15.4 µM]	/	/	/	/	/	/	/
O=C(N/N=C/c1c(O)n(CCc2ccccc2)c(=O)[nH]c1=O)c1ccccc1O	1%	?	0%	-13%	2.2µM*	/	/	/	/	/	SARS PLpro yeast-2=?
COCOc1c2c(c(OCOC)c3c(OCOC)cccc13)/C(=N/N[S+](=O)([O-])c1ccc(C)cc1)C1=C2CCCC1	/	-28%	/	/	/	/	/	/	/	/
CC(CNC(=O)Cn1cnc2c(NCc3ccccc3)ncnc21)c1ccccc1 (stereo unspecified)	/	/	0%	8%	14µM*	/	/	/	/	/	SARS PLpro yeast-2=+
N#C/C(=C(/O)CCl)c1nc2c(s1)CCc1ccccc1-2	3%	14µM*	-6%	3%	-12%	?	-11%	?	?	-22%
O=[N+]([O-])c1ccc(S(=O)(=O)N2CCN(Cc3ccco3)CC2)cc1	1%	/	40%	-8%	1%	/	/	-5%	-8%	5%
O=C(N/N=C/c1ccc(O)c(O)c1O)/C(=C/c1ccc([N+](=O)[O-])cc1)NC(=O)c1ccccc1	-3%	6.3µM*	-11%	-8%	2.5µM*	?	-12%	?	?	?	SARS PLpro yeast-2=i
O=C(N/N=C/c1ccccn1)c1cccc(S(=O)(=O)N2CCCC2)c1	3%	16µM*	1%	11%	-3%	4%[10.4 µM]	5%	6%	7%	0%
COc1ccc(-c2coc3cc(O)ccc3c2=O)c(OC)c1O	/	-10%	/	/	/	/	/	/	/	/
Nc1cc(Cl)nc(N/N=C/c2c(O)ccc3ccccc23)n1	2%	-4%	9%	-4%	2.5µM*	/	/	/	/	/	SARS PLpro yeast-2=i
CCOc1ccc(OCCC(=O)N(CCCOC)c2c(N)n(Cc3ccccc3)c(=O)[nH]c2=O)cc1	/	/	2%	-23%	?	/	/	/	/	/	SARS PLpro yeast-2=i
COc1ccc(NC(=O)CSc2cn(CCNC(=O)c3c(F)cccc3F)c3ccccc23)cc1	/	/	5%	/	/	/	/	/	/	/
NC(=S)NN=C1C2CC3CC(C2)CC1C3	5%	18µM*	-15%	-9%	?	11%	6%	-2%	15%	6%	SARS PLpro yeast-2=i
COc1cccc(-n2c(SCc3ccccc3C)nc3c([nH]c4ccccc43)c2=O)c1	/	/	-3%	/	/	/	/	/	/	/
O=C(Oc1c(CN2CCOCC2)cc(Cl)c2cccnc12)c1ccccc1F	4%	16µM*	4%	?	2.5µM*	7.9µM*	7.9µM*	?	?	-27%	SARS PLpro yeast-2=?
COc1ccc(-c2csc(N(CCCN(C)C)C(=O)c3ccccc3F)n2)cc1	2%	28µM*	9%	-17%	2%	-25%	-13%	3%	9%	8%
Nc1nc(=S)c2ncn(C3OC(CO)C(O)C3O)c2[nH]1 (stereo unspecified)	1%	6.3µM*	-6%	-2%	3%	3%[10.4 µM]	2%	1%	2%	1%
O=[N+]([O-])c1ccc(/C=N/N2CCN(c3ccncc3S(=O)(=O)N3CCCCC3)CC2)cc1	9%	3%	-8%	20%	3.2µM*	/	/	/	/	/	SARS PLpro yeast-2=i
SMILES	LmPK inhibitor	Giardia FBPA inh-1	Tb PYK inh	RE007 growth inh	SARS PLpro yeast-1	Giardia growth	Mammal cell tox	Giardia FBPA inh-2	Rabbit aldolase	GAPDH coupling	others
COc1ccccc1OCC(=O)NNC(=O)c1cnccn1	4%	16µM*	-4%	4%	0%	?	3%	-1%	-1%	7%
COc1ccc(CNC(=O)c2ccc(Sc3ccc(Cl)cc3)c(NC(C)=O)c2)c(OC)c1	/	/	-8%	/	/	/	/	/	/	/
CCCCN1CNC(=S)N(Cc2ccccc2)C1	0%	-1%	1%	18%	?	/	/	/	/	/	SARS PLpro yeast-2=i
COc1cccc(C(CNC(=O)C2CCN(C(=O)Nc3ccccc3)CC2)N(C)C)c1 (stereo unspecified)	/	/	2%	3%	?	/	/	/	/	/	SARS PLpro yeast-2=i
COc1cccc(/C=C/c2nc(C#N)c(NCCN(C)C)o2)c1	/	/	-4%	/	/	/	/	/	/	/
O=C(Cn1cc(S(=O)(=O)c2ccccc2)c(=O)c2cc3c(cc21)OCO3)Nc1ccccc1	/	/	1%	/	/	/	/	/	/	/
O=C(Nc1nccc(-c2cccs2)n1)c1ccccc1Cl	0%	7.9µM*	-1%	-9%	-1%	-6%	-9%	25µM*	25µM*	16µM*
CC(CSC(=O)c1ccccc1)C(=O)N1CC(Sc2ccccc2)CC1C(=O)O (stereo unspecified)	/	/	0%	/	/	/	/	/	/	/
Cc1ccc(S(=O)(=O)N2CCCCC2)cc1NC(=O)c1ccco1	/	/	-2%	3%	/	/	/	/	/	/

Bioassay records deposited in PubChem by National Center for Advancing Translational Sciences (NCATS).
